Experimental data: the supplement of paper PMC4166925
± gives the standard deviation of the averaged measurements. The full ranking holds about 33,000 sequences; the median of “E-score (dimensionless, -0.5 to 0.5)” is about -0.049, and the highest 2% start at about 0.37. The sample holds the highest values, similar sequences and a random draw of the others, so the mix is not that of the screen.

These sequences were tested on T1, PmTbr T-box DNA-binding domain (GST fusion) (assay: PBM E-score of 8-mer (E-score (dimensionless, -0.5 to 0.5)); Tbr is Tbrain of the sea star Patiria miniata (Pm) or the sea urchin Strongylocentrotus purpuratus (Sp); higher = stronger binding preference). Details: the construct has about 5 more residues each side.
T1 sequence: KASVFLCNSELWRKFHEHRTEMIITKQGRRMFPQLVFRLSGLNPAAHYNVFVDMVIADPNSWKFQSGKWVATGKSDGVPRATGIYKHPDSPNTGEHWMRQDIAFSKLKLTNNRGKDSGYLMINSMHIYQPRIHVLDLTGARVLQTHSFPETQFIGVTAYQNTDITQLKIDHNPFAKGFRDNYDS
Protocol: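 Universal protein-binding microarray (Agilent AMADID 016060, 60-bp probes with a 35-bp variable region) incubated with 200 nM GST-fused Patiria miniata Tbr T-box DNA-binding domain (residues 272-466) in PBS pH 7.5. Scored for every ungapped 8-mer (given with its reverse complement) by the Universal PBM Analysis Suite as E-score (modified Wilcoxon-Mann-Whitney enrichment, range -0.5 to 0.5; >0.45 counts as bound) and Z-score of median probe intensity. Two replicate arrays (datasets 1 and 2).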
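Also: 200 nM protein in PBS on universal arrays averaged over duplicate arrays.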

| Sequence | PBM E-score of 8-mer |
| --- | --- |
| ACAAGGTG | 0.429 ± 0.006 |
| AACCGCAT | -0.147 ± 0.042 |
| CACCTGTA | 0.391 ± 0.009 |
| CGAAGGGA | 0.00651 ± 0.088 |
| CACCACAC | 0.367 ± 0.018 |
| CGAAGAGC | -0.116 ± 0.044 |
| ATTGCGCG | 0.0393 ± 0.076 |
| TTGTGAAA | 0.344 ± 0.027 |
| GACACGTC | 0.373 ± 0.021 |
| AGTCAAAG | -0.132 ± 0.081 |
| CGCACGTC | 0.354 ± 0.02 |
| ACGGTGCC | 0.158 ± 0.032 |
| ACCCCTCT | -0.0694 ± 0.019 |
| AACCTATC | -0.165 ± 0.17 |
| ATGGAGGA | -0.217 ± 0.015 |
| AAGGTGCC | 0.405 ± 0.0071 |
| CCGCACCA | 0.187 ± 0.0087 |
| GTCGCGAA | 0.33 ± 0.02 |
| CAAATTCG | 0.0471 ± 0.029 |
| GTTGTTGA | 0.245 ± 0.029 |
| GTAAGCTA | -0.266 ± 0.012 |
| CAGTGCGG | -0.0389 ± 0.1 |
| TGCGCTAA | 0.247 ± 0.036 |
| AGTGTTAT | 0.397 ± 0.016 |
| TAAACCCA | -0.0858 ± 0.0046 |

| Sequence | PBM E-score of 8-mer |
| --- | --- |
| AACCTGTC | 0.30927 ± 0.00016 |
| ACGCACCA | 0.0123 ± 0.072 |
| ATCGACAC | 0.398 ± 0.025 |
| CCAACACA | 0.241 ± 0.023 |
| CTTGCGAA | 0.328 ± 0.029 |
| ACCAGGTA | -0.0585 ± 0.034 |
| GACTCAGA | -0.213 ± 0.097 |
| AAACTATC | -0.215 ± 0.063 |
| CGTGCTAA | 0.378 ± 0.021 |
| GTTTTTAA | -0.131 ± 0.14 |
| GGTAGAGA | -0.124 ± 0.0055 |
| CCAGACCA | -0.0405 ± 0.051 |
| TACACATA | 0.115 ± 0.032 |
| ACACCTAC | 0.4763 ± 0.0017 |
| AAGGTGAG | 0.452 ± 0.0046 |
| GAGCGCAC | -0.0637 ± 0.099 |
| CGTCTTCA | -0.00878 ± 0.0017 |
| CCAGGTCC | -0.114 ± 0.039 |
| GGCGTGAA | 0.4668 ± 0.002 |
| GTACCTAA | -0.248 ± 0.013 |
| GTATGCCA | -0.0108 ± 0.032 |
| GACCTGCC | 0.148 ± 0.0062 |
| ACACGTTA | 0.3709 ± 0.0015 |
| GTGCTTGA | 0.00432 ± 0.026 |
| ATACCTGG | 0.139 ± 0.025 |

| Sequence | PBM E-score of 8-mer |
| --- | --- |
| CAAGGTGA | 0.406 ± 0.0091 |
| ACACCCCT | 0.4 ± 0.027 |
| CAGGTAGC | -0.062 ± 0.011 |
| CTAGATTC | 0.139 ± 0.039 |
| GGAACTCC | -0.22 ± 0.083 |
| CAGTAGAC | -0.0988 ± 0.05 |
| CATTCAGG | 0.0358 ± 0.077 |
| CTAGCAAG | 0.0488 ± 0.014 |
| CCGAAGTA | -0.302 ± 0.021 |
| ATTTCACC | 0.167 ± 0.058 |
| GCCACTTA | 0.232 ± 0.021 |
| CTTAGCGA | 0.184 ± 0.025 |
| AGCTATAA | -0.182 ± 0.011 |
| AGACCTAC | -0.292 ± 0.035 |
| ACACTTAC | 0.412 ± 0.0079 |
| ACCAAGTA | 0.0125 ± 0.031 |
| ATTAGGTC | -0.153 ± 0.013 |
| AGGCGTTC | 0.0817 ± 0.053 |
| ATGGCACA | 0.103 ± 0.0048 |
| GGACGCAC | -0.0479 ± 0.052 |
| CGTGCCAA | 0.324 ± 0.0048 |
| ACTAACAG | 0.216 ± 0.045 |
| GTCAAACA | -0.0272 ± 0.074 |
| ACCTTCCA | 0.0703 ± 0.049 |
| AGAACGAG | -0.0902 ± 0.0033 |

| Sequence | PBM E-score of 8-mer |
| --- | --- |
| AATGGCGA | 0.163 ± 0.021 |
| CGGGGCAA | -0.147 ± 0.097 |
| GATGCGAA | 0.186 ± 0.038 |
| CCACTTCC | 0.0762 ± 0.022 |
| ACACTTAT | 0.387 ± 0.0076 |
| ACTACGTA | -0.156 ± 0.012 |
| GTCAAAAA | 0.0926 ± 0.056 |
| GAGTGTGC | 0.2606 ± 0.00088 |
| GGCGACAA | 0.3812 ± 0.0024 |
| ACACGTGA | 0.292 ± 0.017 |
| AGCGTTGA | 0.102 ± 0.055 |
| GGATGTTA | -0.00674 ± 0.011 |
| ATGTCACC | 0.385 ± 0.015 |
| ATAGGGGG | -0.0469 ± 0.086 |
| GTTTCGCA | 0.3685 ± 0.0028 |
| GACCTCCC | -0.178 ± 0.0044 |
| AGGCACGG | -0.0977 ± 0.04 |
| AACCTAGG | -0.0117 ± 0.074 |
| GCAACACC | 0.455 ± 0.0097 |
| AGCACCGA | -0.00405 ± 0.11 |
| GCCTCACC | 0.0769 ± 0.049 |
| AATGTGCG | 0.27 ± 0.012 |
| ATGGTGAG | 0.223 ± 0.0051 |
| CAGTTCAC | 0.226 ± 0.023 |
| AGGGTGAG | 0.137 ± 0.097 |

| Sequence | PBM E-score of 8-mer |
| --- | --- |
| CTGGCACA | 0.241 ± 0.0048 |
| CATTAAGG | -0.136 ± 0.13 |
| CTGCGATA | 0.169 ± 0.046 |
| GCTCCTGA | -0.206 ± 0.08 |
| GATTGTCA | 0.298 ± 0.0064 |
| CCTGTCAA | 0.309 ± 0.024 |
| CCGGTGTC | 0.247 ± 0.0031 |
| AAACCTAA | -0.0751 ± 0.036 |
| CTGCTCAA | -0.0839 ± 0.036 |
| CCACCTTC | 0.31 ± 0.02 |
| AGGAGGTC | -0.247 ± 0.02 |
| ACACCTTA | 0.4762 ± 0.00075 |
| AGGTGTTG | 0.4891 ± 0.0019 |
| GCCATTAC | -0.169 ± 0.06 |
| ATGTGTGC | 0.219 ± 0.016 |
| ATGTTACA | 0.0933 ± 0.047 |
| ATGCTAGA | -0.158 ± 0.055 |
| TCCTTAGA | -0.289 ± 0.043 |
| GTGTCGGA | 0.394 ± 0.015 |
| GTCTCACA | 0.392 ± 0.019 |
| CGGTCAAC | -0.0198 ± 0.048 |
| CGTGCGAA | 0.448 ± 0.0091 |
| GCGTGAGA | 0.368 ± 0.021 |
| TACCCATA | -0.104 ± 0.024 |
| ACAGTGTG | 0.324 ± 0.025 |

| Sequence | PBM E-score of 8-mer |
| --- | --- |
| GAAGTTAA | 0.0494 ± 0.064 |
| CGCGAAAA | 0.359 ± 0.019 |
| CTTCACAC | 0.4785 ± 0.0022 |
| ACACCAAG | 0.35 ± 0.005 |
| AACACTTA | 0.42 ± 0.019 |
| ACACTTGG | 0.395 ± 0.0073 |
| AAGATGGA | -0.228 ± 0.058 |
| ACTGACAT | 0.0983 ± 0.064 |
| CGATGTTA | -0.192 ± 0.016 |
| TACTTGAA | -0.262 ± 0.037 |
| AACCTTCA | -0.149 ± 0.083 |
| AAACTTCG | 0.00852 ± 0.068 |
| GCACCCGC | 0.333 ± 0.012 |
| GAGGCCTA | -0.176 ± 0.014 |
| AGAGCACT | -0.194 ± 0.044 |
| CTACAGAG | -0.187 ± 0.022 |
| ATCGAAAC | -0.0958 ± 0.024 |
| CCACTGCC | -0.17 ± 0.095 |
| CCCAAGTA | -0.0284 ± 0.033 |
| CAGGTGTA | 0.3628 ± 0.0011 |
| GGGTGTCA | 0.472 ± 0.0071 |
| TGCGACAA | 0.296 ± 0.013 |
| GATCGAAC | -0.0822 ± 0.031 |
| GGCGTTAA | 0.377 ± 0.024 |
| CCAGAGCC | -0.17 ± 0.0096 |

| Sequence | PBM E-score of 8-mer |
| --- | --- |
| CGTGTTAA | 0.409 ± 0.029 |
| ATAGCACC | 0.416 ± 0.012 |
| TCACTTCA | 0.186 ± 0.021 |
| TGCGAACA | 0.396 ± 0.0075 |
| CACTTCAG | 0.255 ± 0.025 |
| CGTGACCA | 0.259 ± 0.018 |
| ATTAGGTA | -0.131 ± 0.0089 |
| CCCAACAA | 0.0135 ± 0.11 |
| AACGGGGT | -0.136 ± 0.084 |
| CACCTTCC | 0.4461 ± 0.0012 |
| GGCGCGAA | 0.4607 ± 0.0017 |
| ATTTCGAG | 0.09258 ± 0.00026 |
| CTGTTAGA | 0.118 ± 0.0087 |
| GGCAACAC | 0.38 ± 0.0047 |
| GGGTGACA | 0.4543 ± 0.0023 |
| GTGCGAAC | 0.4794 ± 0.0017 |
| CTCTCTGA | -0.253 ± 0.021 |
| AGATAGAT | -0.217 ± 0.015 |
| ACTGAACG | -0.315 ± 0.091 |
| GATTGCCC | -0.0679 ± 0.024 |
| CCTCGATC | 0.0184 ± 0.014 |
| CGTGTCGA | 0.288 ± 0.052 |
